From PubChem BioAssay (EPA / NIEHS)
Active and inactive are the calls of the source. Rule for the calls: active = hit-call score of the fitted dose curve at least 0.9, where 1 is the maximum; inactive = score below 0.9.

test: ATG_Oct_MLP_CIS: Attagene CIS-FACTORIAL HepG2 Assay for human Octamer-Binding Transcription Factor (Oct) (AID 2282993); conditions: HepG2 Attagene cis-factorial Oct reporter, mRNA; actives raise or lower the signal
Description: ATG_CIS is a cell-based, multiplexed-readout assay that uses HepG2, a human liver cell line, with measurements taken at 24 hours after chemical dosing in a 24-well plate.ATG_Oct_MLP_CIS is one of 52 assay component(s) measured or calculated from the ATG_CIS assay. It is designed to make measurements of mRNA induction, a form of inducible reporter, as detected with fluorescence intensity signals by Reverse transcription polymerase chain reaction (RT-PCR) and Capillary electrophoresis technology.Data from the assay component ATG_Oct_MLP_CIS was analyzed into 1 assay endpoint. This assay endpoint, ATG_Oct_MLP_CIS, was analyzed with bidirectional fitting relative to DMSO as the negative control and baseline of activity. Using a type of inducible reporter, measures of mRNA for gain or loss-of-signal activity can be used to understand the reporter gene at the transcription factor-level as they relate to the gene POU2F1. Furthermore, this assay endpoint can be referred to as a primary readout, because this assay has produced multiple assay endpoints where this one serves a reporter gene function. To generalize the intended target to other relatable targets, this assay endpoint is annotated to the dna binding intended target family, where the subfamily is POU domain protein.
Human liver HepG2 cells are transiently transfected with multiple reporter transcription units (MRTUs) in 6-well plates using FuGene 6 reagent (Roche; 3 ml FuGene/1 mg DNA). The MRTU constructs are regulated by a cis-regulating element (promoter). […] A major difference between the CIS and TRANS system is that in CIS activities of endogenous TFs are measured, whereas the TRANS assay evaluates changes in activities of exogenous, chimeric NR-Gal4 proteins. […] At the end of 24 hour incubation, total RNA was isolated using TriZol reagent (Invitrogen). The isolated RNA is then reverse-transcribed using oligo(dT) primer and Mo-MLV reverse transcriptase (Invitrogen) with DNAse I (Ambion) treatment for 30 min. The one-tenth of the produced cDNA was amplified by PCR using Taq DNA polymerase (Invitrogen) and two reporter sequence-specific primers. The PCR products were fluorescently labeled by primer extension with 6-arboxyfluorescein (6-FAM) 5'-labeled reporter sequence-specific primer (2 min at 95 C, 20 s at 68 C and 10 min at 72 C) and these products were digested with 5U of HpaI (New England Biolabs) for 2h at 37 C. The fragments were purified using Qiaquick PCR columns (Qiagen), analyzed on an ABI 3130xL genetic analyzer (Applied Biosystems) with peak positions identified by using a set of X-rhodamine (ROX)-labeled MapMarker1000 molecular weight standards (BioVentures). The raw capillary electrophoresis data was processed using Attagraph software (Attagene).

outcome, inactive:
CC(C)(C)C(=O)CCc1ccc(Cl)cc1
C=C(C)C(=O)OCC(C)C
COC(=O)C1=C(C)NC(C)=C(C(=O)OCC(C)C)C1c1ccccc1[N+](=O)[O-] (stereo not given)
C=CC(=O)NC(C)(C)CS(=O)(=O)O
CC(=O)OCCC1CCCCC1
CCCNC(=O)NS(=O)(=O)c1ccc(Cl)cc1
NC(=O)OCC(COC(N)=O)c1ccccc1
COc1ccc2nc(N)sc2c1
CCCCOCCOC(=O)COc1nc(Cl)c(Cl)cc1Cl
CCO[Si](C)(OCC)OCC
CCCCCCCC/C=C\CCCCCCCC(=O)OCCO
OCCCS
O=C1CCCC1
CC(C)=CC1CC(C)CCO1 (stereo not given)
COC(=O)c1sccc1S(N)(=O)=O
ON(Cc1ccccc1)Cc1ccccc1
N#CCc1ccc(Cl)cc1Cl
C=CCCCCCCCCC(=O)OCCCC
CC=CCO
CCCCC(CC)COCC1CO1 (stereo not given)
C1CN(SSN2CCOCC2)CCO1
Cc1ccc2oc(=O)ccc2c1
CC(C)=CCCC(C)C=O (stereo not given)
CCN(Cc1cccc(S(=O)(=O)O)c1)c1ccc(C(=C2C=CC(=[N+](CC)Cc3cccc(S(=O)(=O)[O-])c3)C=C2)c2ccccc2)cc1
c1ccc(CNCc2ccccc2)cc1
Cc1ccc(N)c([N+](=O)[O-])c1
O=C1CCCCCN1SSN1CCCCCC1=O
O=C1c2ccccc2C(=O)C1c1nc2ccccc2c(Br)c1O
O=C(O)c1cc2ccccc2nc1C(=O)O
COC(F)(F)C(F)(C(F)(F)F)C(F)(F)F
COc1ccc(-c2coc3cc(O)ccc3c2=O)cc1
CCCCCCCCCCCCCCCC(=O)OCC
O=CN1CCCCC1
C=CCOc1c(Br)cc(Br)cc1Br
CCCCC/C=C\CCC=O
O=C(C(Cl)Cl)N1CCOC12CCCCC2
COC(=O)c1cc(Cl)ccc1[N+](=O)[O-]

AC50, active:
C/C=C\C/C=C/CCCCCCCCOC(C)=O 39.5 µM
CCCCCCCCCCCSCC(=O)O 79.2 µM
CN(C)c1ccc(N=Nc2ccccc2C(=O)O)cc1 23.3 µM
